The record followed here is article PMC8384837, “Expanding the binding specificity for RNA recognition by a PUF domain”.

Common to all, as to assay: yeast three-hybrid, YBZ-1, SC-Leu-His + 0.5 mM 3-AT, 4 days
Common to all, as to conditions: tags: N-Gal4 AD-HA kept; label: inside an RPR1-promoter hybrid RNA with tandem MS2 sites; ssRNA

One test addresses PUM1 PUF domain R8-CYR (Homo sapiens, UniProt Q14671 828-1176, N1122C;Q1126R). Put shortly: (§1)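 A centromeric plasmid in strain YBZ-1 co-expressed Pumilio-1 PUF domain libraries, randomized at the three base-contacting residues of each repeat, with matching RNA elements; the strain carries a LexA–MS2 coat fusion and a HIS3 reporter. After four days on SC-Leu (input) or SC-Leu-His + 0.5 mM 3-AT (selection), the repeat regions were PCR-amplified and Illumina-sequenced. The interaction score is the log change in variant frequency from input to selection, using log2 and a pseudocount of 1 where absent.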

Another test has as its target PUM1 PUF domain R8-AYR (Homo sapiens, UniProt Q14671 828-1176, N1122A;Q1126R). In short, it runs like this:
as §1

In the next test the target is PUM1 PUF domain R8-PFH (Homo sapiens, UniProt Q14671 828-1176, N1122P;Y1123F;Q1126H). In short, it runs like this: as §1
The next test concerns the target PUM1 PUF domain R8-RRH (Homo sapiens, UniProt Q14671 828-1176, N1122R;Y1123R;Q1126H). Put shortly:
as §1

For the next test, the target named is PUM1 PUF domain R4-VNS (Homo sapiens, UniProt Q14671 828-1176, N971V;H972N;Q975S). In short, it runs like this: as §1
For another test, the target named is PUM1 PUF domain R7-KHF (Homo sapiens, UniProt Q14671 828-1176, S1079K;N1080H;E1083F). In short, it runs like this: as §1
A further test addresses PUM1 PUF domain R1-RNQ (Homo sapiens, UniProt Q14671 828-1176, S863R;R864N). In short, it runs like this: as §1
The next test concerns the target PUM1 PUF domain R5-RMT (Homo sapiens, UniProt Q14671 828-1176, C1007R;R1008M;Q1011T). In short, it runs like this:
as §1

Another test addresses PUM1 PUF domain R5-QSR (Homo sapiens, UniProt Q14671 828-1176, C1007Q;R1008S;Q1011R). Put shortly:
as §1

The target of another test is PUM1 PUF domain R1-VKK (Homo sapiens, UniProt Q14671 828-1176, S863V;R864K;Q867K). In short, it runs like this: as §1
For a further test, the target named is PUM1 PUF domain R5-TRV (Homo sapiens, UniProt Q14671 828-1176, C1007T;Q1011V). Put shortly: as §1
For the next test, the target named is PUM1 PUF domain R5-PMK (Homo sapiens, UniProt Q14671 828-1176, C1007P;R1008M;Q1011K). In short, it runs like this: as §1
The next test has as its target PUM1 PUF domain R7-QSN (Homo sapiens, UniProt Q14671 828-1176, S1079Q;N1080S;E1083N). In short, it runs like this: as §1
A further test deals with PUM1 PUF domain R7-KVV (Homo sapiens, UniProt Q14671 828-1176, S1079K;N1080V;E1083V). Put shortly:
as §1

In the next test the target is PUM1 PUF domain R3-RNA (Homo sapiens, UniProt Q14671 828-1176, C935R;R936N;Q939A). Put shortly:
as §1

A further test has as its target PUM1 PUF domain R3-GRW (Homo sapiens, UniProt Q14671 828-1176, C935G;Q939W). Put shortly:
as §1

The target in a further test is PUM1 PUF domain R2-RKW (Homo sapiens, UniProt Q14671 828-1176, N899R;Y900K;Q903W). In short, it runs like this: as §1
For another test, the target named is PUM1 PUF domain R2-RHE (Homo sapiens, UniProt Q14671 828-1176, N899R;Y900H;Q903E). Put shortly:
as §1

The target in the next test is PUM1 PUF domain R3-PYY (Homo sapiens, UniProt Q14671 828-1176, C935P;R936Y;Q939Y). Put shortly: as §1
For another test, the target named is PUM1 PUF domain R5-TRM (Homo sapiens, UniProt Q14671 828-1176, C1007T;Q1011M). In short, it runs like this:
as §1

Chain of PUM1 PUF domain R5-TRV (Q14671 828-1176 C1007T/Q1011V): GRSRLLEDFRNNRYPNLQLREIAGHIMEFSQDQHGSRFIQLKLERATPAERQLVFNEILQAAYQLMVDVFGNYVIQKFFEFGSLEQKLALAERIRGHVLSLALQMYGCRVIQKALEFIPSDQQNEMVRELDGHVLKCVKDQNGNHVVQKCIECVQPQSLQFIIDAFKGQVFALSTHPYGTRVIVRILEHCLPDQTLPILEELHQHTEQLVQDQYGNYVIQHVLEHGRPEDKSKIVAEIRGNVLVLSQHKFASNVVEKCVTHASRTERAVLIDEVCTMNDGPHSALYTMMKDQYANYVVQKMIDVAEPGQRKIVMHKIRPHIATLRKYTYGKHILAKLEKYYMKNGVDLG
Chain of PUM1 PUF domain R8-CYR (Q14671 828-1176 N1122C/Q1126R): as the sequence (Q14671 828-1176 C1007T/Q1011V) above, with T180C, V184Q, N295C, Q299R counted along it
Chain of PUM1 PUF domain R4-VNS (Q14671 828-1176 N971V/H972N/Q975S): as the sequence (Q14671 828-1176 C1007T/Q1011V) above, with N144V, H145N, Q148S, T180C, V184Q counted along it
Chain of PUM1 PUF domain R8-RRH (Q14671 828-1176 N1122R/Y1123R/Q1126H): as the sequence (Q14671 828-1176 C1007T/Q1011V) above, with T180C, V184Q, N295R, Y296R, Q299H counted along it
Chain of PUM1 PUF domain R3-GRW (Q14671 828-1176 C935G/Q939W): as the sequence (Q14671 828-1176 C1007T/Q1011V) above, with C108G, Q112W, T180C, V184Q counted along it
Chain of PUM1 PUF domain R8-AYR (Q14671 828-1176 N1122A/Q1126R): as the sequence (Q14671 828-1176 C1007T/Q1011V) above, with T180C, V184Q, N295A, Q299R counted along it
Chain of PUM1 PUF domain R5-QSR (Q14671 828-1176 C1007Q/R1008S/Q1011R): as the sequence (Q14671 828-1176 C1007T/Q1011V) above, with T180Q, R181S, V184R counted along it
Chain of PUM1 PUF domain R7-QSN (Q14671 828-1176 S1079Q/N1080S/E1083N): as the sequence (Q14671 828-1176 C1007T/Q1011V) above, with T180C, V184Q, S252Q, N253S, E256N counted along it
Chain of PUM1 PUF domain R8-PFH (Q14671 828-1176 N1122P/Y1123F/Q1126H): as the sequence (Q14671 828-1176 C1007T/Q1011V) above, with T180C, V184Q, N295P, Y296F, Q299H counted along it
Chain of PUM1 PUF domain R2-RHE (Q14671 828-1176 N899R/Y900H/Q903E): as the sequence (Q14671 828-1176 C1007T/Q1011V) above, with N72R, Y73H, Q76E, T180C, V184Q counted along it
Chain of PUM1 PUF domain R3-RNA (Q14671 828-1176 C935R/R936N/Q939A): as the sequence (Q14671 828-1176 C1007T/Q1011V) above, with C108R, R109N, Q112A, T180C, V184Q counted along it
Chain of PUM1 PUF domain R5-RMT (Q14671 828-1176 C1007R/R1008M/Q1011T): as the sequence (Q14671 828-1176 C1007T/Q1011V) above, with T180R, R181M, V184T counted along it
Chain of PUM1 PUF domain R5-PMK (Q14671 828-1176 C1007P/R1008M/Q1011K): as the sequence (Q14671 828-1176 C1007T/Q1011V) above, with T180P, R181M, V184K counted along it
Chain of PUM1 PUF domain R5-TRM (Q14671 828-1176 C1007T/Q1011M): as the sequence (Q14671 828-1176 C1007T/Q1011V) above, with V184M counted along it
Chain of PUM1 PUF domain R3-PYY (Q14671 828-1176 C935P/R936Y/Q939Y): as the sequence (Q14671 828-1176 C1007T/Q1011V) above, with C108P, R109Y, Q112Y, T180C, V184Q counted along it
Chain of PUM1 PUF domain R7-KVV (Q14671 828-1176 S1079K/N1080V/E1083V): as the sequence (Q14671 828-1176 C1007T/Q1011V) above, with T180C, V184Q, S252K, N253V, E256V counted along it
Chain of PUM1 PUF domain R7-KHF (Q14671 828-1176 S1079K/N1080H/E1083F): as the sequence (Q14671 828-1176 C1007T/Q1011V) above, with T180C, V184Q, S252K, N253H, E256F counted along it
Chain of PUM1 PUF domain R1-VKK (Q14671 828-1176 S863V/R864K/Q867K): as the sequence (Q14671 828-1176 C1007T/Q1011V) above, with S36V, R37K, Q40K, T180C, V184Q counted along it
Chain of PUM1 PUF domain R2-RKW (Q14671 828-1176 N899R/Y900K/Q903W): as the sequence (Q14671 828-1176 C1007T/Q1011V) above, with N72R, Y73K, Q76W, T180C, V184Q counted along it
Chain of PUM1 PUF domain R1-RNQ (Q14671 828-1176 S863R/R864N): as the sequence (Q14671 828-1176 C1007T/Q1011V) above, with S36R, R37N, T180C, V184Q counted along it

Turning to “GGCUAGAACUAGUGGAUCCCCCGGCGCCCGGCGGCUCGAGCCCGGGUAAGCGUAAAUAGUCUGCAUGCCGCCGGGCGCCAUGCCUGCAGGUCGACUCUAGAAAACAUG”, the binding signal with PUM1 PUF domain R8-CYR is 4.19 log2 enrichment (interaction score); with PUM1 PUF domain R8-AYR, 4.07 log2 enrichment (interaction score); with PUM1 PUF domain R8-PFH it was 2.98 log2 enrichment (interaction score); with PUM1 PUF domain R8-RRH, 2.65 log2 enrichment (interaction score).
As to “GGCUAGAACUAGUGGAUCCCCCGGCGCCCGGCGGCUCGAGCCCGGGUAAGUGUACAUAGUCUGCAUGCCGCCGGGCGCCAUGCCUGCAGGUCGACUCUAGAAAACAUG”, in the test with PUM1 PUF domain R4-VNS, the binding signal was 1.91 log2 enrichment (interaction score).
As for “GGCUAGAACUAGUGGAUCCCCCGGCGCCCGGCGGCUCGAGCCCGGGUAAGUCUAAAUAGUCUGCAUGCCGCCGGGCGCCAUGCCUGCAGGUCGACUCUAGAAAACAUG”, the binding signal with PUM1 PUF domain R7-KHF was 2.94 log2 enrichment (interaction score).
For the sequence “GGCUAGAACUAGUGGAUCCCCCGGCGCCCGGCGGCUCGAGCCCGGGUAAGUGUAAAUCGUCUGCAUGCCGCCGGGCGCCAUGCCUGCAGGUCGACUCUAGAAAACAUG”, the binding signal with PUM1 PUF domain R1-RNQ is 4.55 log2 enrichment (interaction score).
As for “GGCUAGAACUAGUGGAUCCCCCGGCGCCCGGCGGCUCGAGCCCGGGUAAGUGUCAAUAGUCUGCAUGCCGCCGGGCGCCAUGCCUGCAGGUCGACUCUAGAAAACAUG”, the binding signal with PUM1 PUF domain R5-RMT was 3.58 log2 enrichment (interaction score); with PUM1 PUF domain R5-QSR, 4.21 log2 enrichment (interaction score).
As to “GGCUAGAACUAGUGGAUCCCCCGGCGCCCGGCGGCUCGAGCCCGGGUAAGUGUAAAUUGUCUGCAUGCCGCCGGGCGCCAUGCCUGCAGGUCGACUCUAGAAAACAUG”, the binding signal with PUM1 PUF domain R1-VKK is 2.11 log2 enrichment (interaction score).
As for “GGCUAGAACUAGUGGAUCCCCCGGCGCCCGGCGGCUCGAGCCCGGGUAAGUGUUAAUAGUCUGCAUGCCGCCGGGCGCCAUGCCUGCAGGUCGACUCUAGAAAACAUG”, the binding signal with PUM1 PUF domain R5-TRV is 3.28 log2 enrichment (interaction score); with PUM1 PUF domain R5-PMK, 2.73 log2 enrichment (interaction score).
Consider “GGCUAGAACUAGUGGAUCCCCCGGCGCCCGGCGGCUCGAGCCCGGGUAAGUGUGAAUAGUCUGCAUGCCGCCGGGCGCCAUGCCUGCAGGUCGACUCUAGAAAACAUG”, for which, in the test with PUM1 PUF domain R5-TRV, the binding signal is 3.38 log2 enrichment (interaction score).
For “GGCUAGAACUAGUGGAUCCCCCGGCGCCCGGCGGCUCGAGCCCGGGUAAGUUUAAAUAGUCUGCAUGCCGCCGGGCGCCAUGCCUGCAGGUCGACUCUAGAAAACAUG”, the binding signal with PUM1 PUF domain R7-QSN was 4.28 log2 enrichment (interaction score); in the test with PUM1 PUF domain R7-KVV it was 2.62 log2 enrichment (interaction score).
Regarding “GGCUAGAACUAGUGGAUCCCCCGGCGCCCGGCGGCUCGAGCCCGGGUAAGUGUAAUUAGUCUGCAUGCCGCCGGGCGCCAUGCCUGCAGGUCGACUCUAGAAAACAUG”, the binding signal with PUM1 PUF domain R3-RNA is 3.87 log2 enrichment (interaction score); in the test with PUM1 PUF domain R3-GRW it was 0.31 log2 enrichment (interaction score).
As for “GGCUAGAACUAGUGGAUCCCCCGGCGCCCGGCGGCUCGAGCCCGGGUAAGUGUAAAGAGUCUGCAUGCCGCCGGGCGCCAUGCCUGCAGGUCGACUCUAGAAAACAUG”, the figures for the binding signal with PUM1 PUF domain R2-RKW and with PUM1 PUF domain R2-RHE were 2.92 log2 enrichment (interaction score) and 3.71 log2 enrichment (interaction score), respectively.
With “GGCUAGAACUAGUGGAUCCCCCGGCGCCCGGCGGCUCGAGCCCGGGUAAGUGUAAAUAGUCUGCAUGCCGCCGGGCGCCAUGCCUGCAGGUCGACUCUAGAAAACAUG”, the binding signal in the test with PUM1 PUF domain R5-TRV was 4.29 log2 enrichment (interaction score); in the test with PUM1 PUF domain R8-CYR, 4.59 log2 enrichment (interaction score); in the test with PUM1 PUF domain R8-AYR, 4.26 log2 enrichment (interaction score); with PUM1 PUF domain R8-RRH, 0.67 log2 enrichment (interaction score); with PUM1 PUF domain R3-PYY, 6.39 log2 enrichment (interaction score); with PUM1 PUF domain R3-GRW, 4.33 log2 enrichment (interaction score). Further, the values for the binding signal with PUM1 PUF domain R5-QSR and with PUM1 PUF domain R5-TRM were 1.54 log2 enrichment (interaction score) and 2.74 log2 enrichment (interaction score), respectively.
With “GGCUAGAACUAGUGGAUCCCCCGGCGCCCGGCGGCUCGAGCCCGGGUAAGUGUAUAUAGUCUGCAUGCCGCCGGGCGCCAUGCCUGCAGGUCGACUCUAGAAAACAUG”, the binding signal in the test with PUM1 PUF domain R4-VNS was 2.92 log2 enrichment (interaction score).
Take “GGCUAGAACUAGUGGAUCCCCCGGCGCCCGGCGGCUCGAGCCCGGGUAAGGGUAAAUAGUCUGCAUGCCGCCGGGCGCCAUGCCUGCAGGUCGACUCUAGAAAACAUG”: the binding signal with PUM1 PUF domain R8-CYR is 2.63 log2 enrichment (interaction score).
